The structures appear in SMILES notation. Results filed as inconclusive are left out. Active and inactive are the calls of the source. The calls were made as follows: active = hit-call score of the fitted dose curve at least 0.9, where 1 is the maximum; inconclusive = response in the unintended direction; inactive = score below 0.9.

This experiment can be described thus: Tanguay_ZF_120hpf_SNOU_legacy: (Legacy) Oregon State University Tanguay Lab 120 Hour Post-fertilization zebrafish Assay for Snout Malformation (AID 2283637). The method, then:
Tanguay_ZF_120hpf_legacy is a whole embryo, multiplexed endpoint assay using zebrafish larvae exposed for 120 hours post fertilization on a 96-well plate.Tanguay_ZF_120hpf_SNOU_legacy is one of one assay component(s) measured or calculated from the Tanguay_ZF_120hpf_legacy assay. It is designed to make measurements of zebrafish development as detected with brightfield microscopy of developing zebrafish embryos.Data from the assay component Tanguay_ZF_120hpf_SNOU_legacy was analyzed into 1 assay endpoints. This assay endpoint, Tanguay_ZF_120hpf_SNOU_legacy, was analyzed in the positive analysis fitting direction relative to DMSO as the negative control and baseline of activity. Using a type of morphology reporter, gain-of-signal activity can be used to understand changes in developmentals as they relate to the whole embryo. To generalize the intended target to other relatable targets, this assay endpoint is annotated to the zebrafish development intended target family, where the subfamily is embryonic snout morphogenesis.
Zebrafish husbandry: Tropical 5D wild-type adult zebrafish were housed in at an approximate density of 1000 per 100 gallon tank at the Sinnhuber Aquatic Research Laboratory, Oregon State University, Corvallis, OR. Each tank was kept at standard laboratory conditions of 28C on a 14-h light/10-h dark photoperiod in fish water consisting of reverse osmosis water supplemented with a commercially available salt (Instant Ocean). Spawning funnels were placed into the tanks the night prior, and embryos were collected and staged. To increase bioavailability, the chorion was enzymatically removed using pronase (63.6mg/ml, >/= 3.5U/mg, Sigma-Aldrich: P5147) at 4 hours post fertilization (hpf) using a custom automated dechorionator.Chemical exposures: Six hpf dechorionated embryos were placed 1 embryo per well in a 96-well plate prefilled with 90 ul of EM using automated embryo placement systems (AEPS). Ten microliters of each row of dilution plate 2 was added to 2 exposure plates. The final DMSO concentration used was 0.64% (vol/vol). Thirty-two embryos were also exposed to 5uM trimethyltin chloride (positive control). Plates were sealed to prevent evaporation and foil covered to reduce light exposure and kept in a 28C incubator. Embryos were statically exposed until 120 hpf. At 24 hpf, embryos were assessed for photomotor response using a custom photomotor response analysis tool (PRAT) and for developmental toxicity endpoints (MO24: mortality at 24 hpf, DP: developmental progression, SM: spontaneous movement, and NC: notochord distortion). At 120 hpf, locomotor activity was measured using Viewpoint Zebralab and assessed for 18 endpoints. Zebrafish acquisition and analysis program (ZAAP), a custom program designed to inventory, acquire, and manage zebrafish data, was used to collect developmental endpoints as either present or absent (i.e., binary responses were recorded). If mortality occurred for an embryo (at either 24 or 120 hpf), the non-mortality endpoints were not measured.
As to `CCCCNC(=O)n1c(NC(=O)OC)nc2ccccc21`, the AC50 was 56.7 µM (active).
Consider `CCOC(=O)CC(SP(=S)(OC)OC)C(=O)OCC` (stereo not given), for which the AC50 is 38.1 µM (active).
`CCOP(=S)(OCC)SCn1c(=O)oc2cc(Cl)ccc21`: the compound was called inactive.
For the compound `CCNc1nc(Cl)nc(NC(C)C)n1`, the result was inactive.
Regarding `Cc1cc(Cl)ccc1OCC(=O)O`, the outcome was inactive.
Take `N#CC(CCc1ccc(Cl)cc1)(Cn1cncn1)c1ccccc1` (stereo not given): the call was inactive.
For the compound `CCON=C(CC)C1=C(O)CC(c2c(C)cc(C)cc2C)CC1=O` (stereo not given), the compound was called inactive.
The same measure, in the same setting: with `COc1nc(NC(C)C)nc(NC(C)C)n1` the entry was “inactive”; with `COc1cnc(OC)n2nc(NS(=O)(=O)c3c(OCC(F)F)cccc3C(F)(F)F)nc12`, “inactive”.
For `CS/C(C)=N/OC(=O)N(C)SN(C)C(=O)O/N=C(\C)SC`, the outcome was inactive.
As for `CN(C)C(=S)SSC(=S)N(C)C`, the compound was classed as inactive.
`C=CC1(C)OC(=O)N(c2cc(Cl)cc(Cl)c2)C1=O` (stereo not given): the outcome was inactive.
The same measure, in the same setting: with `CCCCOC(=O)c1ccccc1C(=O)OCCCC` the entry was “inactive”; with `CC1=C(C(=O)Nc2ccccc2)SCCO1`, “inactive”; with `Cc1ccc(-c2c(Cl)nc(C#N)n2S(=O)(=O)N(C)C)cc1`, “inactive”.
Take `COC(=O)C(C)Oc1ccc(Oc2ccc(Cl)cc2Cl)cc1` (stereo not given): the outcome was inactive.
On to `OC(c1ccc(Cl)cc1)(c1cncnc1)c1ccccc1Cl` (stereo not given), for which the call was inactive.
Regarding `Oc1ccccc1-c1ccccc1`, the call was inactive.
For the compound `COC(=O)C=C(C)OP(=O)(OC)OC`, the result was inactive.
Consider `C=CCC1=C(C)C(OC(=O)C2C(C=C(C)C)C2(C)C)CC1=O` (stereo not given), for which the result was inactive.
`CCOC(=O)C(Cl)Cc1cc(-n2nc(C)n(C(F)F)c2=O)c(F)cc1Cl` (stereo not given): the AC50 is 4.26 µM (active).
Still for that read-out and setting: with `CCCC1COC(Cn2cncn2)(c2ccc(Cl)cc2Cl)O1` (stereo not given) the figure was 25.2 µM (active).
For `O=C(O)c1nc(Cl)ccc1Cl`, the outcome was inactive.
As to `COC(=O)c1ccccc1C(=O)OC`, the call was inactive.
The same measure, in the same setting: the value for `COP(N)(=O)SC` (stereo not given) was “inactive”.
In the case of `CCCCNC(=O)OCC#CI`, the compound was classed as inactive.
The same measure, in the same setting: with `CO/C=C(/C(=O)OC)c1ccccc1Oc1cc(Oc2ccccc2C#N)ncn1` the entry was “inactive”.
For `CCCN(CCC)c1c([N+](=O)[O-])cc(S(N)(=O)=O)cc1[N+](=O)[O-]`, the compound was classed as inactive.
Take `Cc1c(F)c(F)c(COC(=O)C2C(/C=C(\Cl)C(F)(F)F)C2(C)C)c(F)c1F` (stereo not given): the AC50 is 4.35 µM (active).
As for `CC(C)Oc1cc(-n2nc(C(C)(C)C)oc2=O)c(Cl)cc1Cl`, the outcome was inactive.
Same read-out and setting: the value for `CC1COC(Cn2cncn2)(c2ccc(Oc3ccc(Cl)cc3)cc2Cl)O1` (stereo not given) was “inactive”; that for `O=C(O)COc1nc(Cl)c(Cl)cc1Cl` was “inactive”.
The same measure, in the same setting: with `CCNc1nc(Cl)nc(NCC)n1` the entry was “inactive”.
On to `CC(C)C1(C)N=C(c2nc3ccccc3cc2C(=O)O)NC1=O` (stereo not given), for which the compound was classed as inactive.
Regarding `Fc1ccc(Oc2ccnc3cc(Cl)cc(Cl)c23)cc1`, the result was inactive.
Consider `COC(=O)N(OC)c1ccccc1COc1ccn(-c2ccc(Cl)cc2)n1`, for which the result was inactive.
For the compound `CCOc1cc(Oc2ccc(C(F)(F)F)cc2Cl)ccc1[N+](=O)[O-]`, the compound was classed as inactive.
Still for that read-out and setting: the value for `CNC(=S)S` was “inactive”; that for `CNC(=O)ON=CC(C)(C)SC` was “inactive”.
Same read-out and setting: with `C#CCOS(=O)OC1CCCCC1Oc1ccc(C(C)(C)C)cc1` (stereo not given) the entry was “inactive”.

In general, AC50 refers to the concentration at which the activity in the assay is half-maximal.

The values are drawn from PubChem BioAssay (EPA / NIEHS).
